In all, about 5,500 compounds went through this assay and about 2,000 (36%) were called active. Roughly 18% stayed inconclusive and do not appear here. Rule as the data show it: active = normalized growth mostly below about 0.91 (no sharp cut-off); inconclusive = no clear call, values can overlap the other calls; inactive = mostly above about 0.92. The list shows a part of the results.
Assay: chemical genetic growth profiling, strain panel (AID 1159580);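 also: tested at 20 µM; growth read once vehicle control cultures reached saturation at 30 °C; 1 = growth at the plate median or of vehicle wells; lower values mean less growth of the strain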
Conditions: S. cerevisiae deletion strains, growth OD

Measured: normalized growth

CCCN1CCC[C@@H]2Cc3[nH]ncc3C[C@H]21
inactive: locus YAL013W, strain DEP1, stronger effect = lower value 0.989 | locus YAL040C, strain CLN3, stronger effect = lower value 1.02 | locus YCL061C, strain MRC1 (second series), stronger effect = lower value 1 | locus YDR363W, strain ESC2, stronger effect = lower value 1.01 | locus YER002W, strain NOP16, stronger effect = lower value 1.01 | locus YMR263W, strain SAP30, stronger effect = lower value 0.994 | locus YMR307W, strain GAS1, stronger effect = lower value 0.985 | locus YNL128W, strain TEP1, stronger effect = lower value 1.02 | locus YNL175C, strain NOP13, stronger effect = lower value 1 | locus YNL197C, strain WHI3, stronger effect = lower value 1.02 | locus YNL224C, strain SQS1, stronger effect = lower value 1.01 | locus YNL322C, strain KRE1, stronger effect = lower value 1.01 | locus YOR083W, strain WHI5 (second series), stronger effect = lower value 1.02

O=C(Oc1ccc2ccccc2c1C1SCCS1)c1ccc([N+](=O)[O-])o1
inactive: locus YAR019C, strain CDC15, stronger effect = lower value 0.952 | locus YBL105C, strain PKC1, stronger effect = lower value 0.958 | locus YBR135W, strain CKS1, stronger effect = lower value 0.966 | locus YBR136W, strain MEC1, stronger effect = lower value 0.957 | locus YBR160W, strain CDC28, stronger effect = lower value 0.947 | locus YDL017W, strain CDC7, stronger effect = lower value 0.958 | locus YDL028C, strain MPS1, stronger effect = lower value 0.942 | locus YDL101C, strain DUN1, stronger effect = lower value 0.943 | locus YDL108W, strain KIN28, stronger effect = lower value 0.955 | locus YDL132W, strain cdc53, stronger effect = lower value 0.973 | locus YDL214C, strain PRR2, stronger effect = lower value 0.912 | locus YDR052C, strain DBF4, stronger effect = lower value 0.973 | locus YDR054C, strain cdc34, stronger effect = lower value 0.97 | locus YDR226W, strain ADK1, stronger effect = lower value 0.933 | locus YDR477W, strain SNF1, stronger effect = lower value 0.901 | locus YER123W, strain YCK3, stronger effect = lower value 0.907 | locus YER133W, strain GLC7, stronger effect = lower value 0.953 | locus YFL009W, strain cdc4, stronger effect = lower value 0.964 | locus YFL029C, strain CAK1, stronger effect = lower value 0.948 | locus YFR003C, strain YPI1, stronger effect = lower value 0.957 | locus YFR019W, strain FAB1, stronger effect = lower value 0.923 | locus YFR028C, strain CDC14, stronger effect = lower value 0.946 | locus YGR040W, strain KSS1, stronger effect = lower value 0.919 | locus YGR052W, strain FMP48, stronger effect = lower value 0.966 | locus YGR092W, strain DBF2, stronger effect = lower value 0.86 | locus YHR079C, strain IRE1, stronger effect = lower value 0.89 | locus YHR082C, strain KSP1, stronger effect = lower value 0.936 | locus YHR205W, strain SCH9, stronger effect = lower value 0.768 | locus YIL147C, strain SLN1, stronger effect = lower value 0.93 | locus YJL095W, strain BCK1, stronger effect = lower value 0.855 | locus YJL128C, strain PBS2, stronger effect = lower value 0.842 | locus YJL157C, strain FAR1, stronger effect = lower value 0.92 | locus YJR016C, strain ILV3, stronger effect = lower value 0.958 | locus YJR066W, strain TOR1 (second series), stronger effect = lower value 0.919 | locus YJR066W, strain TOR1, stronger effect = lower value 0.879 | locus YKL048C, strain ELM1, stronger effect = lower value 0.925 | locus YKL067W, strain YNK1, stronger effect = lower value 0.909 | locus YKL101W, strain HSL1, stronger effect = lower value 0.894 | locus YKL193C, strain SDS22, stronger effect = lower value 0.952 | locus YKL203C, strain TOR2, stronger effect = lower value 1.02 | locus YLR133W, strain CKI1, stronger effect = lower value 0.919 | locus YLR403W, strain SFP1, stronger effect = lower value 0.919 | locus YML070W, strain DAK1, stronger effect = lower value 0.907 | locus YMR001C, strain CDC5, stronger effect = lower value 0.94 | locus YMR205C, strain PFK2 (second series), stronger effect = lower value 0.938 | locus YMR277W, strain FCP1, stronger effect = lower value 0.937 | locus YNL006W, strain LST8, stronger effect = lower value 0.955 | locus YNL020C, strain ARK1, stronger effect = lower value 0.917 | locus YNL161W, strain CBK1, stronger effect = lower value 0.957 | locus YNL183C, strain NPR1, stronger effect = lower value 0.951 | locus YNL207W, strain RIO2, stronger effect = lower value 0.963 | locus YNL222W, strain SSU72, stronger effect = lower value 0.939 | locus YNL307C, strain MCK1 (second series), stronger effect = lower value 0.901 | locus YOL078W, strain AVO1, stronger effect = lower value 0.962 | locus YOL136C, strain PFK27, stronger effect = lower value 0.886 | locus YOR061W, strain CKA2, stronger effect = lower value 0.921 | locus YOR119C, strain RIO1, stronger effect = lower value 0.973 | locus YOR231W, strain MKK1, stronger effect = lower value 0.878 | locus YOR329C, strain SCD5, stronger effect = lower value 0.957 | locus YPL031C, strain PHO85, stronger effect = lower value 0.917 | locus YPL153C, strain RAD53, stronger effect = lower value 0.909 | locus YPL204W, strain HRR25, stronger effect = lower value 0.906 | locus YPL209C, strain IPL1, stronger effect = lower value 0.964 | locus YPR025C, strain CCL1, stronger effect = lower value 0.961 | locus YPR106W, strain ISR1, stronger effect = lower value 0.939 | locus YPR111W, strain DBF20, stronger effect = lower value 0.913 | strain NNK1, stronger effect = lower value 0.941 | strain TSCII, stronger effect = lower value 0.954
active: locus YHR030C, strain SLT2, stronger effect = lower value 0.698 | locus YLR113W, strain HOG1, stronger effect = lower value 0.702 | locus YPL256C, strain CLN2, stronger effect = lower value 0.807
